Test [1] in a line: NCI Yeast Anticancer Drug Screen. Data for the rad50 strain (AID 155).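 Also: 0% = growth of vehicle-only cultures of the same strain.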 The settings on record: S. cerevisiae rad50 strain growth inhibition; at 50.0 µM; active compounds read high. The essentials:
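Readout: growth inhibition relative to vehicle-treated cultures. Compound exposure was carried out in a genetically defined yeast strain deficient in DNA damage repair.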

Test [2] is described as follows: NCI Yeast Anticancer Drug Screen. Data for the mec2-1 strain (AID 157). The settings on record: S. cerevisiae mec2-1 strain, at 50.0 µM, active compounds read high. Put shortly:
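Growth inhibition is read against vehicle-treated controls after compound exposure of the mec2-1 yeast strain, which is defective in DNA damage repair or cell cycle control.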

Test [3] can be described thus: NCI Yeast Anticancer Drug Screen. Data for the sgs1 mgt1 strain (AID 161).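 Also: 0% = growth of cultures given vehicle only.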 The settings on record: S. cerevisiae sgs1 mgt1 strain, at 50.0 µM, active compounds read high. Put shortly: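 Growth of a repair-deficient yeast mutant was monitored after compound treatment and expressed as inhibition relative to vehicle-treated cultures.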
Test [4] is described as follows: NCI Yeast Anticancer Drug Screen. Data for the cln2 rad14 strain (AID 165).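 Also: 0% = growth equal to vehicle treated cultures.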 The settings on record: S. cerevisiae cln2 rad14 strain, at 50.0 µM, active compounds read high. The essentials: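 Growth inhibition, relative to vehicle-treated controls, is the read-out. The test organism is a yeast strain with defined genetic alterations, cln2 rad14.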
Test [5] is described as follows: NCI Yeast Anticancer Drug Screen. Data for the bub3 strain (AID 167). The settings on record: S. cerevisiae bub3 mutant strain, at 50.0 µM, active compounds read high. The essentials: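 Readout: yeast growth inhibition, expressed relative to vehicle-only wells. The test organism is a mutant strain from a panel with lesions in DNA repair or checkpoint genes.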
The nature of test [6]: NCI Yeast Anticancer Drug Screen. Data for the mlh1 rad18 strain (AID 175). The settings on record: S. cerevisiae mlh1 rad18 strain growth inhibition; at 50.0 µM; active compounds read high. Put shortly: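 Cells of a genetically altered yeast strain, deficient in DNA damage repair, were treated with compound. Their growth was then compared with that of vehicle-treated cultures to give inhibition.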

About 79,000 compounds went through this panel and 15% of them were active in at least one assay; those are over-represented in the sample as a whole. Unmarked numbers belong to inactive results. The source made the active and inactive calls. Rule as the data show it: active = growth inhibition above about 70%; inactive = the rest.

As to `Clc1ccc(C(c2ccccc2Cl)C(Cl)(Cl)Cl)cc1` (configuration not stated), the growth inhibition in test [1] was -24.6%; in test [2] it was -7.8%; in test [3], 1.8%; in test [4], -44.6%; in test [5], 47.5%; in test [6], 12.2%.
For `Cc1ccc(O)cc1C`, the growth inhibition in test [1] is 9.95%; in test [2], 14.1%; in test [3], 26%; in test [4] it was 26.8%; in test [5], 3.75%; in test [6], 7.95%.
Take `CN(C)C(=S)Oc1c(S(=O)(=O)F)ccc(Cl)c1Cl`: the growth inhibition in test [1] was 96.3% (active); in test [2] it was 88% (active); in test [3], 98% (active); in test [4], 76.5% (active); in test [5], 95.2% (active); in test [6] it was 98.3% (active).
As to `CCC(CC)CNC(=O)C(Cl)Cl`, the growth inhibition in test [1] was -2.25%; in test [2], -9.8%; in test [3], 18.6%; in test [4], -18.1%; in test [5], -3.4%; in test [6] it was -1%.
In the case of `C=CCCCCCCCCC(=O)Nc1ccc(Cl)cc1C(=O)c1ccccc1`, the growth inhibition in test [1] is -2.3%; in test [2], 0%; in test [3] it was 4.3%; in test [4], 28.2%; in test [5], -7.95%; in test [6], 13.8%.
As for `NC1Cc2cc(O)ccc2C1=O` (configuration not stated), the growth inhibition in test [1] is -5.95%; in test [2], 22.2%; in test [3], -3.35%; in test [4], 20.2%; in test [5], 22.8%; in test [6] it was 0.7%.
Turning to `O=C1NN2CCCN=C2c2cnccc21`, the growth inhibition is -12.3% in test [1]; 4.5% in test [2]; 11.4% in test [3]; -34.6% in test [4]; 27.6% in test [5]; -7.4% in test [6].
Turning to `CC12CCC3C4CCC(=O)C=C4CCC3C1CC1CC(=O)OC12` (configuration not stated), the growth inhibition in test [1] was -4.15%; in test [2] it was 1%; in test [3], 0.4%; in test [4], -7.95%; in test [5], 11.7%; in test [6] it was -2.8%.
With `CCCCCCP(=O)(O)O.[Zn+2]`, the growth inhibition is -33.9% in test [1]; -21.8% in test [2]; -9.65% in test [3]; -9.9% in test [4]; -35.1% in test [5]; -8.75% in test [6].
For the compound `CNC(=O)O/N=C(\SC)C(=O)N(C)C`, the growth inhibition in test [1] was -39.9%; in test [2] it was -27.2%; in test [3], -5.05%; in test [4] it was -31.2%; in test [5], -3.1%; in test [6], -1.05%.
Turning to `CC(=O)N(N=O)c1cc(Cl)ccc1Cl`, the growth inhibition in test [1] is -2.75%; in test [2], -11.1%; in test [3] it was 3.15%; in test [4], -2.15%; in test [5], -5.5%; in test [6] it was -1.45%.
In the case of `CC1=C(\C=C/C(C)=C/C=C/C(C)=C/C=C/C=C(C)\C=C\C=C(C)/C=C/C2=C(C)CCCC2(C)C)C(C)(C)CCC1`, the growth inhibition in test [1] was 28.8%; in test [2], 9.35%; in test [3], 27.1%; in test [4] it was 26.4%; in test [5], 37.2%; in test [6], 45.5%.
With `O=P(O)(NCCCl)NCCCl`, the growth inhibition in test [1] was -24.4%; in test [2], -17.9%; in test [3] it was -22.7%; in test [4] it was -5.6%; in test [5], -41.1%; in test [6], -39.5%.
As to `CCC1(CNC(=O)CN)C(=O)NC(=O)NC1=O`, the growth inhibition in test [1] is -14.8%; in test [2] it was -0.85%; in test [3], -4.4%; in test [4], 27.4%; in test [5] it was 2.7%; in test [6] it was 21.6%.
`OC(c1ccccc1)C(c1ccccc1)N1CCOCC1` (configuration not stated): the growth inhibition was -8.45% in test [1]; 4.1% in test [2]; -1.3% in test [3]; 1.65% in test [4]; 7.9% in test [5]; 9.75% in test [6].
On to `CCCCCCP(=O)(CCCCCC)CCCCCC` (tested in a mixture with another compound), for which the growth inhibition in test [1] is 77.3% (active); in test [2], 83.6% (active); in test [3] it was 87.5% (active); in test [4] it was 78.6% (active); in test [5], 62%; in test [6] it was 84.2% (active).
For `CCC(=O)OC1(c2ccccc2)CCN(C/C=C/c2cccc3ccccc23)CC1`, the growth inhibition in test [1] is 86.3% (active); in test [2] it was 76.2% (active); in test [3], 89% (active); in test [4] it was 62.8%; in test [5] it was 83% (active); in test [6], 87.2% (active).
On to `CC1(C)OC2(C)CCC1C1C2N1C(=O)c1ccccc1` (configuration not stated), for which the growth inhibition is 0.75% in test [1]; -9.75% in test [2]; 5.25% in test [3]; 4.95% in test [4]; 19.2% in test [5]; -6.2% in test [6].
On to `OC(c1ccccc1)C(Cl)(Cl)Cl` (configuration not stated), for which the growth inhibition in test [1] was 17.1%; in test [2], -10.8%; in test [3] it was 13.7%; in test [4], -42.1%; in test [5], -14.1%; in test [6], 3.55%.
Regarding `CC(=O)CC(C)=O.CC(=O)CC(C)=O.[Cl][Sn][c]1ccccc1`, the growth inhibition in test [1] was 40.8%; in test [2] it was 23.7%; in test [3] it was 49.6%; in test [4] it was 8.4%; in test [5], 35.1%; in test [6] it was 57.5%.
Turning to `O=C(Nc1cccc(S(=O)(=O)F)c1)c1cccc([N+](=O)[O-])c1`, the growth inhibition in test [1] is 96.5% (active); in test [2], 94.8% (active); in test [3], 98.5% (active); in test [4], 91.7% (active); in test [5] it was 95.6% (active); in test [6], 96.8% (active).
For the compound `O=C(O)C(O)c1ccc(Cl)cc1` (configuration not stated), the growth inhibition in test [1] was 17.7%; in test [2] it was -0.65%; in test [3] it was -14.8%; in test [4], -15.1%; in test [5] it was 16.1%; in test [6], 11.2%.
